# Most compounds without a hit are left out; they make up all but 3.7% or so of the library.
# Wnt act – Wnt/beta-catenin pathway activators, primary screen, cell-based, plate reader, single point; actives 1.2% (n = 300,000); activation, % at 9.35 µM; Wnt/beta-catenin reporter cell assay, activator; in the data active means activation above about 30%, passing the limit was not always enough; inconclusive means no clear call, values can overlap the other calls;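 further: 0% = neutral control wells and 100% = positive control wells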
# MLL AF4-AF9 inh – inhibitors of AF4 peptide binding to AF9, primary screen, biochemical, AlphaScreen, biotin-AF4 peptide, FLAG-AF9, single point | Protein AF-9 (Homo sapiens), P42568 | inhibition, % at 10 µM | actives 0.47% (n = 350,000) | AID 651704, 2012;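 active means every replicate reaching a set inhibition limit, whatever the replicate mean, cut at about 25% in these data; inconclusive means mean inhibition reaches that limit but some replicates miss it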;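 further: 0% = plate neutral control median and 100% = total signal loss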
# Target sequence (P42568 whole entry, looked up): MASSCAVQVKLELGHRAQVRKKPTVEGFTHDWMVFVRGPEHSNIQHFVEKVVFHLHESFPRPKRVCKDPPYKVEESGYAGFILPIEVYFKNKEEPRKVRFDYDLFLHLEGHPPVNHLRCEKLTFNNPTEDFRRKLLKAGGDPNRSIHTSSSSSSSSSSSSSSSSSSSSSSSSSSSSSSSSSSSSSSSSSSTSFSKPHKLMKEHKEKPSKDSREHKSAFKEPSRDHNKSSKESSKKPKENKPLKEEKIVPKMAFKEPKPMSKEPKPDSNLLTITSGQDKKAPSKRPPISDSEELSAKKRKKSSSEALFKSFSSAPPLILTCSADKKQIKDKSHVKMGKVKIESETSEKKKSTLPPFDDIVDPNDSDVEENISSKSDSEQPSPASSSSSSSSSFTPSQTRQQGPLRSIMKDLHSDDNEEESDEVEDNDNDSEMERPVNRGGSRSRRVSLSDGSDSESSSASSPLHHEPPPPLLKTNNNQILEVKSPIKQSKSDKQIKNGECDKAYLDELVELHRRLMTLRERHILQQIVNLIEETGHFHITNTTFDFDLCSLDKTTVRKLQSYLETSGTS
# rRNA inh HTS – reduced GFP signal of wild-type E. coli, primary screen, bacterial rRNA inhibitor project, GFP/RFP fluorescence, OD600, single point | E. coli WT GFP vs humanized-ribosome RFP mutants, 24 h; stronger effect = lower value; DMSO median 0, no signal -100 | actives 1.6% (n = 350,000) | GFP signal change (wild-type ribosome), % (concentration not given with the values);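 active means significant combined selectivity score with lowered wild-type GFP, culture density cut under 30%, mutant RFP and density less affected; inactive means any of these conditions unmet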
# esBAF inh – Bmi1 luciferase reporter increase in mESCs, primary screen, esBAF inhibitor project, mouse ES cells, Bmi1 luciferase knock-in, single point; 24 h; 100% = twice the neutral-well signal; reporter increase, % at 12.5 µM; actives 2% (n = 350,000); AID 602393, 2012; in the data active means activation above about 40%; inconclusive means no clear call, values can overlap the other calls;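 further: 0% = median of the plate's neutral control wells and 100% = double that signal; a rise in the Bmi1 reporter signal indicates esBAF inhibition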
# MITF TRPM1 HTS – activators of MITF-driven TRPM1 promoter reporter, primary screen, cell-based, SK-MEL-5, luciferase, single point; AID 588334, 2011; SK-MEL-5 TRPM1-promoter luciferase, 24 h; % of positive control, neutral wells = 0; activation, % at 12.5 µM; actives 0.75% (n = 300,000);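 active means mean activation of at least 80% with every replicate also reaching 80%; inconclusive means mean reaches 80% but some replicate falls short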;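 further: 0% = neutral control wells and 100% = parthenolide positive control wells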
# * marks the source's active call; other numbers are inactive results; ? = inconclusive; . = no result given.
SMILES,Wnt act,MLL AF4-AF9 inh,rRNA inh HTS,esBAF inh,MITF TRPM1 HTS
O=C(Nc1ccc(F)cc1)NC1CCN(Cc2nnnn2Cc2ccco2)CC1,-1,.,.,11,-8
C/C(=N\Nc1ccc(S(=O)(=O)Nc2ccccc2)cc1[N+](=O)[O-])c1ccncc1,0,.,24,.,.
CCC(C)c1ccc(NC(=O)c2cccnc2)cc1 (stereo not drawn),.,.,.,50*,89*
Cc1cc(=O)n2c(C(=O)Nc3ccc(C(=O)OC(C)C)cc3)c(C(=O)Nc3ccccc3)sc2n1,3,-1,13,.,-15
NC(=O)c1ccccc1NC(=S)NC(=O)CCc1ccccc1,.,.,.,2,-24
COc1ccc(NC(=O)Nc2ccc3c(c2)C(=O)N([C@H](C)CO)C[C@H](C)[C@@H](CN(C)C(=O)Nc2c(C)noc2C)O3)cc1,-3,0,2,-11,9
COc1ccc(NC(=O)c2cc(S(=O)(=O)N(C)C)ccc2N2CCCC2)cc1Cl,-2,3,.,.,1
CCOC(=O)c1c(C)n(CC(O)CN(CC)CC)c2cc(Br)c(OC)cc12 (stereo not drawn),0,-1,13,-1,3
O=C(COC(=O)c1c[nH]c2ccccc12)NC1CCCC1,4,2,0,16,-4
Cc1ccnc(NC(=O)C2CC(=O)N(Cc3ccccc3)C2)c1 (stereo not drawn),?,-1,2,24,90*
c1ccc(-c2csc(N3CCOCC3)n2)cc1,39*,.,.,60*,81*
CC(=O)N(C)C[C@H]1Oc2cc(C#Cc3ccccc3F)ccc2S(=O)(=O)N([C@@H](C)CO)C[C@@H]1C,.,1,-5,-1,.
O=C(Nc1ccc(F)c(Cl)c1)c1cc(C2CCCN(C(=O)CCc3ccccc3)C2)on1 (stereo not drawn),26,-3,-26,47*,.
COc1ccc(CNC(=S)N2CCN(S(=O)(=O)c3cccc(F)c3)CC2)cc1,-1,5,3,2,5
COc1ccc(C(=O)Nc2ccc3ccccc3c2)cc1,8,-4,8,-48,-7
CCOC(=O)c1sc(NC(=O)Nc2ccc(F)cc2)nc1C,-2,1,7,.,103*
Cc1ccc(S(=O)(=O)N2CCCCC2)cc1C(=O)Nc1ccc(N2CCOCC2)cc1,13,.,.,?,-1
O=C(NC(=S)Nc1cccnc1Cl)c1ccc(Cl)cc1,36*,-1,-8,?,34
COc1ccccc1-c1ccc([C@H]2[C@@H](C#N)N(C(=O)CN(C)C)[C@H]2CO)cc1,.,0,-2,-1,.
NC(=O)C1CCN(c2nc(-c3cccc(N)c3)cs2)CC1,9,.,.,81*,52
CCN(Cc1cnn(C)c1)C(=O)c1cc(COc2ccc3c(c2)CCCC3)on1,12,1,-49,46*,55
Oc1ccc(NC(=S)N=Nc2c(O)[nH]c3ccccc23)cc1,?,16,-68,65*,34
O=C1NC(=O)/C(=C/c2ccc(O)cc2)S1,?,1,5,.,27
Cc1ccc(C(C)(C)NC(=O)C2CCC(=O)N(C3CCCCCC3)C2)cc1 (stereo not drawn),-3,-2,1,74*,70
CC1CCN(C(=O)c2cc3ccccc3o2)CC1,.,.,.,57*,.
SMILES,Wnt act,MLL AF4-AF9 inh,rRNA inh HTS,esBAF inh,MITF TRPM1 HTS
CO[C@@H]1CN(C)C(=O)c2ccc(NC(=O)C3CCC3)cc2OC[C@@H](C)N(C(=O)Nc2ccc(C(F)(F)F)cc2)C[C@H]1C,.,2,.,11,.
Nc1c(OS(=O)(=O)c2ccccc2)cccc1OS(=O)(=O)c1ccccc1,60*,-2,5,.,.
C=CCNc1c2c(nc3ncnn13)CC(C)CC2 (stereo not drawn),-1,-2,5,.,-13
COc1ccc(S(=O)(=O)Nc2ccc3c(c2)C(=O)N([C@@H](C)CO)C[C@H](C)[C@@H](CN(C)S(=O)(=O)c2ccc(C)cc2)OCCCC[C@H](C)O3)cc1,.,3,1,-1,.
Cc1ccc(S(=O)(=O)NCCC(=O)Nc2cc(S(=O)(=O)N(C)C)ccc2C)cc1C,2,1,-1,-3,-11
CC1(C)CC(=O)C=C(c2ccc(Oc3ccccc3)cc2)C1,26,0,-25,68*,70
COc1cccc(CN2c3ccc(Br)cc3C(=O)CS2(=O)=O)c1,5,-2,-37*,-4,-5
COCC(=O)Nc1ccc2c(c1)OC[C@H](C)N(Cc1ccncc1)C[C@@H](C)[C@H](OC)CN(C)C2=O,.,.,.,1,.
Cc1ccc(S(=O)(=O)Nc2ccc(Oc3cccnc3)nc2)cc1,0,-4,-11,.,.
CC(=O)c1c(O)c(C)c(-c2ccccc2)n(-c2ccccc2)c1=O,2,.,.,-2,0
COc1ccc(C2CC(c3cccs3)=NN2C(=O)CSc2nc(=O)n3ccccc3n2)cc1 (stereo not drawn),-13,5,-4,9,-1
COc1ccc(C(=O)CN2C(=O)C(C)(C)Oc3ccc(C(=O)N4CCCCCC4)cc32)cc1,-6,.,.,.,1
C[C@@H](CO)NC(=O)c1ccc2c3n(nc2c1)-c1ccc(Cl)cc1CO3,47*,.,.,81*,102*
CSc1ncccc1C(=O)NC(C)CCc1ccccc1 (stereo not drawn),1,-3,14,0,-1
O=C(C[N+]1(CC#Cc2ccccc2)CCOCC1)c1ccc(Cl)cc1,-1,10,-24*,.,9
O=C(CCCN1C(=O)/C(=C/c2ccccc2Cl)SC1=S)N1CCCC1,-2,1,-40*,7,-19
CCOc1cc(-c2noc(N)c2C(=O)OC)cc(OCC)c1OCC,.,.,.,-6,-3
CN(C)C(=O)c1ccc(N=Nc2c(O)c3ccccc3[nH]c2=O)cc1,27,0,-21*,17,0
COc1ccccc1OCC(=O)Nc1nc(C)c(C)s1,35*,-5,-3,30,85*
COc1ccc(-c2noc(-c3ccccc3-c3ccccc3)n2)cc1,0,-14,.,-4,.
C/C=C/C(=O)N1CC2(CC(c3cccc(NC(=O)/C(C)=C/C)c3)=NO2)C[C@H]1C(N)=O (stereo partly drawn),0,.,5,-5,8
CCn1c(SCC(=O)NC2CCCCC2)nc2c(c1=O)SC(C)C2 (stereo not drawn),.,.,.,.,3
O=C(CSc1n[nH]c(-c2ccccc2)n1)N1CCCC1,3,1,-3,6,-6
COCCNC(=O)/C(C#N)=C/c1cc(C)n(C2CCCCC2)c1C,12,9,-30,.,91*
Cc1nnc2ccc(N3CCN(c4cccc(C(F)(F)F)c4)CC3)nn12,-1,51*,-2,8,18
CCOC(=O)c1cc(-c2ccc3c(c2)OCCO3)n[nH]1,14,-1,-32*,.,69
O=C(Nc1ccc(Cc2ccc(NC(=O)Nc3cccnc3)cc2)cc1)Nc1cccnc1,-2,-1,-5,56*,.
CN(C)c1ccc(NC(=O)c2ccc([N+](=O)[O-])cc2Cl)cc1,10,0,9,.,30
